This note sets out measurements from PubChem BioAssay AID2284185 (EPA ToxCast).

Broadly, the AC50 is the concentration at which the activity in the assay is half-maximal.

Active and inactive are the calls of the source. The calls were made as follows: active = hit-call score of the fitted dose curve at least 0.9, where 1 is the maximum; inactive = score below 0.9.

For this assay, the target named is human Dopamine Receptor D4.2 Antagonism, DRD4 (gene 1815) (UniProt P21917). The experiment in a line: ERF_TW_GPCR_hDRD4: Eurofins (ERF) G Protein-Coupled Receptor (GPCR) Radioligand Binding LeadHunter Assay for human Dopamine Receptor D4.2 Antagonism. On the procedure: ERF_TW_GPCR_hDRD4 is a biochemical, single-readout assay that uses extracted gene-proteins in a cell-free assay. Measurements were taken 2 hour after chemical dosing in a 96-well plate. See D4.2 Human Dopamine GPCR Binding (Antagonist Radioligand) Assay, Panlabs.ERF_TW_GPCR_hDRD4 is an assay component calculated from the ERF_TW_GPCR_hDRD4 assay. It is designed to measure radioligand binding using a type of binding reporter as detected by scintillation counting with radiometry technology.Data from the assay component ERF_TW_GPCR_hDRD4 was analyzed at the assay endpoint, ERF_TW_GPCR_hDRD4, in the positive analysis fitting direction relative to DMSO as the negative control and baseline of activity. Using a type of binding reporter, loss-of-signal activity can be used to understand changes in binding as they relate to gene DRD4. To generalize the intended target to other relatable targets, this assay endpoint is annotated to the gpcr intended target family, where the subfamily is dopamine.
Sequence of human Dopamine Receptor D4.2 Antagonism, DRD4 (gene 1815) (P21917 whole entry, looked up): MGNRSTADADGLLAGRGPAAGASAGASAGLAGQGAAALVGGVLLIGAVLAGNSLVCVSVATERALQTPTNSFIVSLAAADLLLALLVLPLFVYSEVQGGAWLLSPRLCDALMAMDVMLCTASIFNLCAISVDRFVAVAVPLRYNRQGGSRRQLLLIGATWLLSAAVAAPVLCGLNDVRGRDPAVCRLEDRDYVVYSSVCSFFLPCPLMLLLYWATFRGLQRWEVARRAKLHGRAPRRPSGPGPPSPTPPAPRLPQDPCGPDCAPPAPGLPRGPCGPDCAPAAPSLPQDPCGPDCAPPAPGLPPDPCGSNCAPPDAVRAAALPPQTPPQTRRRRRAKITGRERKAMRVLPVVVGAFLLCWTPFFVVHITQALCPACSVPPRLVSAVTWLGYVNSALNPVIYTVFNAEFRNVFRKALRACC
Human recombiant cells are prepared in Tris-HCl buffer pH 7.4. A 24 ug aliquot is incubated with 0.5 nM [3H] Spiperone for 2 hours at 25C. Non-specific binding is estimated in the presence of 10 uM Haloperidol.
For the molecule `O=C(/C=C/c1ccc(O)cc1)CC(=O)/C=C/c1ccc(O)cc1`, the concentration at half-maximal activity (AC50) is 1.12 µM (active).
